Results as given in the supplement of paper PMC8975748.
Where a name gives a salt, the structure may show the parent alone. ± gives the standard deviation of the averaged measurements.

Columns and labels:
[1] = tested on: Saccharomyces cerevisiae BY4741 SeMeCo community; assay: mean cell size (pixel area) (pixels); higher = larger cells; conditions: 10 µM; 24 h; SM minimal medium
In short: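 A fluorescent Saccharomyces cerevisiae BY4741 community carrying four plasmids was used, with each plasmid complementing one auxotrophy and bearing a fluorescent marker. An overnight preculture at OD600 = 1.0 was diluted to OD600 = 0.3, and 70 µl went into 384-well plates acoustically predosed with drug (final 10 µM) in SM medium for 24 h. After paraformaldehyde fixation, cells were imaged by automated confocal microscopy and analysed in Harmony, giving the mean cell pixel area per well. Each value is the average of 3 replicates. Same SeMeCo high-content imaging drug screen: Selleck FDA-approved drugs at 10 µM, 24 h in SM medium, 384-well plates, 3 replicates.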

[2] = tested on: Saccharomyces cerevisiae BY4741 SeMeCo community; assay: z-score of prototroph abundance vs DMSO median; higher = larger share of this subpopulation than in DMSO controls; conditions: 10 µM; 24 h; SM minimal medium; subpopulation (auxotrophy): Prototroph
In short: (§1)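 A community of Saccharomyces cerevisiae BY4741 was built from four plasmids that each restored one auxotrophy and encoded a distinct fluorescent protein. Pre-grown overnight to OD600 1.0 and diluted to 0.3, it was dispensed at 70 µl into 384-well plates acoustically predosed with library drugs for a final 10 µM, and grown 24 h in minimal SM medium. Cells were then paraformaldehyde-fixed and imaged by automated confocal microscopy. Thresholds and autofluorescence correction came from single-auxotroph fluorescent strains, and each subpopulation's abundance was scored as a z-score relative to the vehicle-well median.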

[3] = tested on: Saccharomyces cerevisiae BY4741 SeMeCo community; assay: z-score of subpopulation abundance vs DMSO median, subpopulation auxotrophic for L; higher = larger share of this subpopulation than in DMSO controls; conditions: 10 µM; 24 h; SM minimal medium; subpopulation (auxotrophy): L
In short: as §1

[4] = tested on: Saccharomyces cerevisiae BY4741 SeMeCo community; assay: z-score of subpopulation abundance vs DMSO median, subpopulation auxotrophic for U; higher = larger share of this subpopulation than in DMSO controls; conditions: 10 µM; 24 h; SM minimal medium; subpopulation (auxotrophy): U
In short: as §1

[5] = tested on: Saccharomyces cerevisiae BY4741 SeMeCo community; assay: z-score of subpopulation abundance vs DMSO median, subpopulation auxotrophic for H; higher = larger share of this subpopulation than in DMSO controls; conditions: 10 µM; 24 h; SM minimal medium; subpopulation (auxotrophy): H
In short: as §1

[6] = tested on: Saccharomyces cerevisiae BY4741 SeMeCo community; assay: z-score of subpopulation abundance vs DMSO median, subpopulation auxotrophic for LM; higher = larger share of this subpopulation than in DMSO controls; conditions: 10 µM; 24 h; SM minimal medium; subpopulation (auxotrophy): LM
In short: as §1

[7] = tested on: Saccharomyces cerevisiae BY4741 SeMeCo community; assay: z-score of subpopulation abundance vs DMSO median, subpopulation auxotrophic for HM; higher = larger share of this subpopulation than in DMSO controls; conditions: 10 µM; 24 h; SM minimal medium; subpopulation (auxotrophy): HM
In short: as §1

[8] = tested on: Saccharomyces cerevisiae BY4741 SeMeCo community; assay: z-score of subpopulation abundance vs DMSO median, subpopulation auxotrophic for HU; higher = larger share of this subpopulation than in DMSO controls; conditions: 10 µM; 24 h; SM minimal medium; subpopulation (auxotrophy): HU
In short: as §1

[9] = tested on: Saccharomyces cerevisiae BY4741 SeMeCo community; assay: z-score of subpopulation abundance vs DMSO median, subpopulation auxotrophic for UM; higher = larger share of this subpopulation than in DMSO controls; conditions: 10 µM; 24 h; SM minimal medium; subpopulation (auxotrophy): UM
In short: as §1

[10] = tested on: Saccharomyces cerevisiae BY4741 SeMeCo community; assay: z-score of subpopulation abundance vs DMSO median, subpopulation auxotrophic for HL; higher = larger share of this subpopulation than in DMSO controls; conditions: 10 µM; 24 h; SM minimal medium; subpopulation (auxotrophy): HL
In short: as §1

[11] = tested on: Saccharomyces cerevisiae BY4741 SeMeCo community; assay: z-score of subpopulation abundance vs DMSO median, subpopulation auxotrophic for HLU; higher = larger share of this subpopulation than in DMSO controls; conditions: 10 µM; 24 h; SM minimal medium; subpopulation (auxotrophy): HLU
In short: as §1

[12] = tested on: Saccharomyces cerevisiae BY4741 SeMeCo community; assay: z-score of subpopulation abundance vs DMSO median, subpopulation auxotrophic for HLM; higher = larger share of this subpopulation than in DMSO controls; conditions: 10 µM; 24 h; SM minimal medium; subpopulation (auxotrophy): HLM
In short: as §1

[13] = tested on: Saccharomyces cerevisiae BY4741 SeMeCo community; assay: z-score of subpopulation abundance vs DMSO median, subpopulation auxotrophic for HUM; higher = larger share of this subpopulation than in DMSO controls; conditions: 10 µM; 24 h; SM minimal medium; subpopulation (auxotrophy): HUM
In short: as §1

[14] = tested on: Saccharomyces cerevisiae BY4741 SeMeCo community; assay: z-score of subpopulation abundance vs DMSO median, subpopulation auxotrophic for LUM; higher = larger share of this subpopulation than in DMSO controls; conditions: 10 µM; 24 h; SM minimal medium; subpopulation (auxotrophy): LUM
In short: as §1

[15] = tested on: Saccharomyces cerevisiae BY4741 SeMeCo community; assay: z-score of subpopulation abundance vs DMSO median, subpopulation auxotrophic for HLUM; higher = larger share of this subpopulation than in DMSO controls; conditions: 10 µM; 24 h; SM minimal medium; subpopulation (auxotrophy): HLUM
In short: as §1

[16] = tested on: Saccharomyces cerevisiae BY4741 SeMeCo community; assay: z-score of subpopulation abundance vs DMSO median, subpopulation auxotrophic for M; higher = larger share of this subpopulation than in DMSO controls; conditions: 10 µM; 24 h; SM minimal medium; subpopulation (auxotrophy): M
In short: as §1

[17] = tested on: Saccharomyces cerevisiae BY4741 SeMeCo community; assay: z-score of subpopulation abundance vs DMSO median, subpopulation auxotrophic for LU; higher = larger share of this subpopulation than in DMSO controls; conditions: 10 µM; 24 h; SM minimal medium; subpopulation (auxotrophy): LU
In short: as §1

| SMILES | mean cell size [1] | z-score of prototroph abundance [2] | z-score of subpopulation abundance [3] | z-score of subpopulation abundance [4] | z-score of subpopulation abundance [5] | z-score of subpopulation abundance [6] | z-score of subpopulation abundance [7] | z-score of subpopulation abundance [8] | z-score of subpopulation abundance [9] | z-score of subpopulation abundance [10] | z-score of subpopulation abundance [11] | z-score of subpopulation abundance [12] | z-score of subpopulation abundance [13] | z-score of subpopulation abundance [14] | z-score of subpopulation abundance [15] | z-score of subpopulation abundance [16] | z-score of subpopulation abundance [17] |
| --- | --- | --- | --- | --- | --- | --- | --- | --- | --- | --- | --- | --- | --- | --- | --- | --- | --- |
| CC1=Nc2ccc(Cl)cc2S(=O)(=O)N1 [Diazoxide] | 12.4 ± 0.1 | 0.72 | -0.67 | 0.16 | -0.86 | -1.03 | -0.62 | -0.17 | -0.03 | -0.72 | -0.88 | -1.55 | -0.41 | -0.9 |  |  |  |
| CCCCCCCCc1ccc(CCC(N)(CO)CO)cc1 [Fingolimod] | 12.1 ± 0.37 | 2.04 | -1.22 |  | -0.65 | -1.42 | -1.86 | -0.71 | -1.44 |  | -1.65 | -1.02 | -1.31 | -1.47 | -1.27 |  |  |
| CC[C@@H](CO)NCCN[C@@H](CC)CO [Ethambutol 2HCl] | 12.46 ± 0.11 | -0.36 | 0.27 | 1.13 | -1.02 | 0.23 | -0.9 | 0.27 | 1.23 | 0.36 |  | 0.16 | 0.7 | 1.15 | 0.6 | -0.81 | 1.65 |
| CC[N+](CC)(CC)CC [Tetraethylammonium bromide] | 12.27 ± 0.094 | -0.64 | -0.06 |  | -0.73 | 0.41 | 0.22 |  | 0.12 |  |  | -0.06 | -0.37 | 0.28 |  | 0.89 | 1.18 |
| CN1C[C@@H]2C[C@H]1CN2c1cc2c(cc1F)c(=O)c(C(=O)O)cn2C1CC1 [Danofloxacin Mesylate] | 12.1 ± 0.25 | 0.27 | -0.69 | 0.06 | 0.54 |  | -0.46 | -0.09 | 0 | -0.06 |  | -0.5 | -0.05 | -0.46 |  | 0.03 | -0.89 |
| CC(C)(C)CC(C)(C)c1ccc(OCCOCC[N+](C)(C)Cc2ccccc2)cc1 [Benzethonium Chloride] | 11.7 ± 0.27 | 0.89 | -0.55 | 0.39 |  | -0.72 | -1.27 |  | -0.2 |  |  | -0.12 | -0.76 | 0.65 |  | -2.12 | -0.86 |
| O=c1[nH]c(=O)n([C@H]2C[C@H](O)[C@@H](CO)O2)cc1/C=C/Br [Brivudine] | 12.41 ± 0.042 | 0.4 | -2.11 | 0.12 | -2.5 | -1.47 | -0.22 | -0.94 | 0.16 | -1.84 |  | -1.12 | -0.74 | -0.74 | -1.13 | 0.48 | -0.22 |
